Results on 94 molecules are retold here after PubChem BioAssay AID2006 (Sanford-Burnham Center for Chemical Genomics, 2009).

Out of some 290,000 compounds screened, about 1,000 (0.34%) were called active. Rule as the data show it: active = inhibition above about 50% (passing the limit was not always enough); inconclusive = no clear call, values can overlap the other calls. Many of the other results were omitted from the sample, so actives are more common in it than they were.

A word on the inhibition: it is the relative decrease from the control value, in per cent.

For the assay, the target named is SUMO-conjugating enzyme UBC9 (Homo sapiens) (UniProt P63279). The experiment in a line: inhibitors of in vitro SUMOylation cascade, primary screen, biochemical, HTRF, uHTS (AID 2006). The settings on record: HTRF SUMOylation assay, SAE1/SAE2 + UBC9, in vitro, at 35 µM, stronger effect = higher value. (In general: In TR-FRET formats the signal depends on donor and acceptor labels being close together.)
Sequence of SUMO-conjugating enzyme UBC9 (Homo sapiens) (P63279 whole entry, looked up): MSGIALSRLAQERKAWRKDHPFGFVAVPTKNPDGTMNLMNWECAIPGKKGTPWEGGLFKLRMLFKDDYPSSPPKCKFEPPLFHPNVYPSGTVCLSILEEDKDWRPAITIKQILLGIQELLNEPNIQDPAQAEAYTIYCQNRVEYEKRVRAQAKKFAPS

For `O=C(CCCN1C(=O)/C(=C/c2ccco2)SC1=S)Nc1ccccc1`, the inhibition is 23.1% (inactive).

Take `O=c1oc2cc(O)ccc2cc1-c1ccc(F)cc1`: the inhibition was 50.3% (active). For the same molecule, the inhibition (average of repeat tests) stood at 56%.

Turning to `CCOc1ccc(N(CC(=O)NCCc2ccc(F)cc2)S(=O)(=O)c2ccccc2)cc1`, the inhibition was -1.5% (inactive).

As to `O=[N+]([O-])c1cc(S(=O)(=O)Nc2cccc(Cl)c2)ccc1N=Nc1c(O)[nH]c2ccccc12`, the inhibition is 67.7% (active).

For `COc1ccc(-c2nn(-c3ccccc3)cc2/C=C2/SC(=S)N(CCCC(=O)O)C2=O)c(C)c1`, the inhibition was 44.1% (inactive).

On to `CC(=O)N1CCN(CC(=O)Nc2ccc(C)c(F)c2)CC1`, for which the inhibition was 6% (inactive).

For the molecule `COc1cccc(-n2c(=S)sc3c(=O)n(-c4ccccc4C)c(SCC(=O)O)nc32)c1`, the inhibition was 6.2% (inactive).

For `Cc1c(C)c2c(OCC(=O)N[C@@H](C(=O)O)c3ccccc3)cc3c(c2oc1=O)CCC(C)(C)O3`, the inhibition was 44% (inactive).

As to `COCCOC(=O)C1=C(C)Nc2nc(C)nn2C1c1ccccc1` (stereo not given), the inhibition is -5% (inactive).

Consider `N#CC1(NC(=O)COC(=O)CCN=C2NS(=O)(=O)c3ccccc32)CCCCC1`, for which the inhibition was 2.6% (inactive).

`Cc1ccc(-c2nn(-c3ccccc3)cc2/C=C2\SC(=S)N(CCCCCC(=O)O)C2=O)o1`: the inhibition is 55.1% (active). Further, the inhibition (average of repeat tests) is 59.6%.

In the case of `CCc1nccn1CCC(=O)N1CCCC(N2CCN(c3ccccc3F)CC2)C1` (stereo not given), the inhibition was 4.2% (inactive).

In the case of `COc1ccc(CN2CCNC(=O)C2CC(=O)NCc2cn[nH]c2-c2ccccc2)c(F)c1` (stereo not given), the inhibition was -2.8% (inactive).

Regarding `COc1ccc(CCNC(=O)CCCCCNC(=O)N2CCn3c2nc2ccccc23)cc1OC`, the inhibition was 15.4% (inactive).

As for `COc1ccc(C2NC(=O)N(C)C(C)=C2[N+](=O)[O-])cc1` (stereo not given), the inhibition was -5.6% (inactive).

Regarding `O=c1c(/C=N/O)coc2ccc(Cl)cc12`, the inhibition was 8.4% (inactive).

For `Cc1ccc(NS(=O)(=O)c2ccc3c(c2)n(C)c(=O)c(=O)n3C)c(C)c1`, the inhibition is 9% (inactive).

As for `Cc1c(Cl)cccc1NC(=O)CCC(=O)N/N=C/c1ccco1`, the inhibition is -5.3% (inactive).

Consider `Cc1ccc(/C=C/C(=O)Nc2cc(S(=O)(=O)N3CCCCCC3)ccc2OCC(F)(F)F)o1`, for which the inhibition is 25.6% (inactive).

In the case of `COC(=O)CNC(=O)c1cc(-c2ccncc2)nc2ccccc12`, the inhibition was 0.8% (inactive).

Regarding `Cn1c(-c2ccco2)nc2cc3ccccc3cc21`, the inhibition was 44.7% (inactive).

`O=C(COC(=O)c1cccs1)Nc1ccccc1Cl`: the inhibition is -14.2% (inactive).

Take `COc1ccc2c(C)c(CCC(=O)NC3CC3)c(=O)oc2c1C`: the inhibition was 15.9% (inactive).

On to `CC(C)(C)c1ccc(NC(=O)NCc2ccco2)cc1`, for which the inhibition was -11.5% (inactive).

On to `Cc1ccc(C)c(NC(=O)NNC(=O)c2ccc3ccccc3c2O)c1`, for which the inhibition is 4.2% (inactive).

Turning to `CCN(CC)CCn1c(N)c(S(=O)(=O)c2ccccc2)c2nc3ccccc3nc21`, the inhibition is 11.7% (inactive).

For `O=C(Nc1ccc2nccnc2c1)c1ccco1`, the inhibition was 28.4% (inactive).

For `O=C(NCc1ccccc1Cl)C1CCCN1S(=O)(=O)c1ccc(F)cc1` (stereo not given), the inhibition was 9.8% (inactive).

Consider `CC(=O)N1c2ccc(S(=O)(=O)N3CCC(C(=O)NC4CCCC(C)C4C)CC3)cc2CC1C` (stereo not given), for which the inhibition was -4.4% (inactive).

For the molecule `COc1cc(C(=O)Nn2c(CC(C)C)nc3ccccc3c2=O)cc(OC)c1OC`, the inhibition is 7.6% (inactive).

Take `COC(=O)c1cccc(C(=O)N2CCC(CCC(=O)NCc3ccc(F)cc3)CC2)c1`: the inhibition is 7.8% (inactive).

Take `COc1ccc(CNC(=O)c2ccc(Br)s2)cc1OC`: the inhibition is 0.1% (inactive).

For `Cc1cc2nc3c(=O)n(Cc4ccccc4)c(=O)[nH]c3nc2cc1N`, the inhibition was 51.4% (active).

In the case of `COc1ccc(Cc2n[nH]c(=S)n2NC(=O)Nc2ccc(C)cc2)cc1`, the inhibition is 68.1% (active). For the same molecule, the inhibition (average of repeat tests) was found to be 49.6%.

Regarding `COc1ccc(CN2C3CCCC2CC(NC(=O)c2cccc(F)c2)C3)cc1` (stereo not given), the inhibition is 8.9% (inactive).

In the case of `O=C(/C=C/c1ccc(Cl)cc1)NCCCn1ccnc1`, the inhibition was 12.9% (inactive).

`CCC(=O)Nc1nnc(S(=O)(=O)N(CC(C)C)c2ccccc2)s1`: the inhibition is -0.8% (inactive).

`Cc1cnc(C(=O)N2CCCC(N3CCN(c4ccccc4F)CC3)C2)cn1` (stereo not given): the inhibition was 5.2% (inactive).

For the molecule `CC(C)c1ccc2c(c1)c(SC(C)(C)C)c(CC(C)(C)C(=O)O)n2Cc1ccc(Cl)cc1`, the inhibition was 52.2% (active).

In the case of `CCOC(=O)c1ccc[n+](CC(=O)Nc2ccccc2OC(F)F)c1`, the inhibition is -3.9% (inactive).

As to `Cc1ccc2nc(-c3ccncc3)cc(C(=O)Nc3ccc4c(c3)OCCO4)c2c1`, the inhibition was 23.4% (inactive).

For `C=CCc1ccccc1OCC(O)CN1CCN(CCO)CC1` (stereo not given), the inhibition was 0.7% (inactive).

Regarding `CC(=O)Nc1cc2ccc(OC(C)=O)cc2oc1=O`, the inhibition was 43.7% (inactive).

Consider `CC(C)(C)NC(=O)CN(Cc1cccs1)C(=O)CNS(=O)(=O)c1ccccc1`, for which the inhibition was 5.5% (inactive).

Regarding `O=C(CC1NCCc2ccccc21)Nc1cccc(Cl)c1` (stereo not given), the inhibition was -5.3% (inactive).

With `CC(=O)N/C(=N/c1nc(C)cc(C)n1)Nc1ccc(F)cc1F`, the inhibition is 10.8% (inactive).

Regarding `CCC(CC)C(=O)Nc1ccc(S(=O)(=O)Nc2nccs2)cc1`, the inhibition is 14.7% (inactive).

For the molecule `CCOc1ccc(NC(=O)CN2CCN(CC(=O)Nc3ccc(OC)cc3)CC2)cc1`, the inhibition was -4.3% (inactive).

As to `CCc1ccc(-c2cc(C(=O)NCc3ccco3)c3ccccc3n2)s1`, the inhibition is 59.3% (active).

For the molecule `Cc1ccc(C)c(SCc2nc3sc(C(=O)O)c(C)c3c(=O)[nH]2)c1`, the inhibition was 9.1% (inactive).

As for `COC(=O)c1ccc(CNC(=O)c2ccc3oc(C(C)C)nc3c2)cc1`, the inhibition is 9.1% (inactive).

For `CC1(C(=O)NCCc2c[nH]c3ccccc23)C=CC2(CCCCC2)N1C(=O)c1ccccc1` (stereo not given), the inhibition was 0.3% (inactive).

Consider `COc1ccc(NC(=O)CC(NC(C)c2ccccc2)C(=O)O)cc1` (stereo not given), for which the inhibition was 6.5% (inactive).

`CCc1nc2cccnc2n1-c1ccc(C(=O)O)cc1`: the inhibition is 10.1% (inactive).

With `Cc1c(C)c(C)c(S(=O)(=O)N2CCC3(CC2)OCCO3)c(C)c1C`, the inhibition was 0.4% (inactive).

On to `O=[N+]([O-])/C=C/c1ccc2c(ccn2Cc2ccccc2)c1`, for which the inhibition was 19.7% (inactive).

On to `CC1CCCCC1NC(=O)CO/N=C/c1ccc(OC(F)F)cc1` (stereo not given), for which the inhibition was -15.8% (inactive).

Regarding `Cc1c(Cc2ccccc2)c(=O)oc2cc(OCC(N)=O)ccc12`, the inhibition was 3.3% (inactive).

Turning to `CCN1CC=C2C(C#N)=C(N)C(C#N)(C#N)[C@H](c3ccoc3)[C@H]2C1`, the inhibition is 67.7% (active).

For `Cc1cc(OC(C)C(=O)NC2CC(C)(C)NC(C)(C)C2)c2c(C)cc(=O)oc2c1` (stereo not given), the inhibition is 33.5% (inactive).

Consider `CCOc1ccc(C2/C(=C(/O)c3ccc4c(c3)CC(C)O4)C(=O)C(=O)N2CCCn2ccnc2)cc1` (stereo not given), for which the inhibition was -13.9% (inactive).

Regarding `CCN(CC)CCCNC(=S)N(CCO)Cc1cc2cc3c(cc2[nH]c1=O)OCO3`, the inhibition is 18.4% (inactive).

As to `CCCC(=O)Nc1cccc(-c2cn3ccsc3n2)c1`, the inhibition was -25.1% (inactive).

As for `CC(C)[C@H](NC(=O)OCc1ccccc1)C(=O)OCc1ccccc1`, the inhibition was -16.4% (inactive).

Regarding `CCCCCC(=O)Nc1ccc(-c2cn3cccnc3n2)cc1`, the inhibition was 50.5% (active). Also, for the setting “average of repeat tests”, the inhibition was 60.8%.

With `COc1ccccc1NC(=O)CSc1nc2sc3c(c2c(=O)n1-c1ccccc1)CCN(C)C3`, the inhibition was -8.5% (inactive).

For `O=C(O)c1cccc(S(=O)(=O)Nc2ccc(O)cc2Sc2nc3ccccc3s2)c1`, the inhibition was -14.5% (inactive).

`COc1ccc(N2CCN(C3CCCCC3NS(=O)(=O)c3ccccc3)CC2)cc1` (stereo not given): the inhibition is -12.9% (inactive).

`O=c1oc2ccccc2cc1-c1csc(Nc2ccc(O)cc2)n1`: the inhibition was 7.7% (inactive).

As to `Clc1ccccc1CSc1nnc(-c2ccco2)c(-c2ccco2)n1`, the inhibition is 35.9% (inactive).

In the case of `COc1ccc(NC(=O)CNC(=O)Cn2ccc3ccccc3c2=O)c(OC)c1`, the inhibition was 7.3% (inactive).

Take `Cc1ccc(-c2nc(SCC(=O)Nc3ccccc3OC(F)F)c3c(C)c(C(=O)O)sc3n2)cc1`: the inhibition was 77.1% (active).

In the case of `Cc1cccc(OCC(O)Cn2c(N3CCCCC3)nc3c2c(=O)[nH]c(=O)n3C)c1` (stereo not given), the inhibition was 20.6% (inactive).

As for `COC(=O)c1nc2n(n1)C(c1ccc([N+](=O)[O-])cc1)C(C(=O)Nc1ccc(Cl)cc1)=C(C)N2` (stereo not given), the inhibition is 56.7% (active). The inhibition (average of repeat tests) is 44.5%.

With `CCOC(=O)c1c(C)[nH]c(C(=O)NCc2ccccc2OC)c1C`, the inhibition is 21.6% (inactive).

As to `O=C(CNC(=O)c1ccc(F)cc1)c1ccccc1`, the inhibition was -1.3% (inactive).

`CCOCc1nnc(NC(=O)CCC2CCCCC2)s1`: the inhibition was 10.6% (inactive).

For `Oc1ccc(CNc2ccccc2O)cc1`, the inhibition was 2.9% (inactive).

Consider `Oc1c(Cl)cc(Cl)c(Cl)c1Cc1c(O)c(Cl)cc(Cl)c1Cl`, for which the inhibition is 71.9% (active).

In the case of `CN(C(=O)COC(=O)c1cc(-c2ccco2)nc2ccccc12)C1CCS(=O)(=O)C1` (stereo not given), the inhibition is 51.3% (active).

Consider `CN1CCN(c2ccc(S(=O)(=O)Nc3ccccc3)cc2[N+](=O)[O-])CC1`, for which the inhibition is 21.3% (inactive).

Take `CC(C)c1nc(CNC(=O)CC2C(=O)NCCN2Cc2cccc(F)c2F)cs1` (stereo not given): the inhibition was -7.6% (inactive).

`CC(C)[C@H](NC(=O)N1c2ccccc2NC(=O)[C@@H]1C(C)C)C(=O)N[C@H](C(=O)O)c1ccccc1`: the inhibition was 12.1% (inactive).

In the case of `Cc1cc(C(F)F)nn1CC(=O)NC1CCCCCC1`, the inhibition was 2.2% (inactive).

Turning to `CCc1c(C)nc(N)n2c(SCC(=O)NC3CCCCC3)nnc12`, the inhibition was -11.4% (inactive).

Consider `O=C(CCc1ccccc1)Nc1ccnn1C1CCN(Cc2ccc(OCCO)cc2)CC1`, for which the inhibition is 6.4% (inactive).

As to `CCC(=O)Nc1c(S(=O)(=O)c2ccccc2)c2nc3ccccc3nc2n1Cc1ccccc1`, the inhibition is 98.2% (active).

Take `COc1ccc(NC(=O)CN(C)CC(=O)Nc2cccc(C(F)(F)F)c2)cc1`: the inhibition is 0.2% (inactive).

For `C/C(=N/Nc1nc(-c2ccccc2)c(CC(=O)O)s1)c1ccccc1`, the inhibition was 7% (inactive).

As for `CCOC(=O)c1sc2nc(CSc3ccccc3)[nH]c(=O)c2c1C`, the inhibition is 25.9% (inactive).

Regarding `Cc1nc2c(c(=O)n1Cc1ccco1)c1nc3ccccc3nc1n2Cc1ccccc1`, the inhibition is 31.7% (inactive).

Turning to `COCCNC(=O)Nc1ccc2nc(-c3ccco3)c(-c3ccco3)nc2c1`, the inhibition is 95.3% (active). Besides, the inhibition (average of repeat tests) was determined as 62.6%.

On to `Nc1c(NCCc2ccccc2)c2ccccc2oc1=O`, for which the inhibition was 6.6% (inactive).

Turning to `O=C(Nc1ccccc1N1CCCC1)c1ccc2ccccc2c1`, the inhibition was 1.5% (inactive).
